Lassa entry inh: qHTS for Inhibitors of binding or entry into cells for Lassa Virus; 1.2% of 300,000 active; Lassa virus pseudotype entry inhibition, cell reporter; Potency, µM (highest dose often 37.9 µM), usual class: inhibitors; AID 540256, 2011; calls by dose curve; tested in HEK293 cells; further: nearly all actives have a fitted effect of over 50% in size
VACV Venus inh: qHTS for Stage-Specific Inhibitors of Vaccinia Orthopoxvirus: Venus Reporter Primary qHTS | Vaccinia virus Venus reporter expression, fluorescence | Potency, µM (top dose mostly 36.5 µM), most hits filed as inhibitors | 0.46% of 330,000 active | AID 720580, 2013; calls by dose curve; tested in A549 cells; further: nearly all actives have a fitted effect of over 30% in size
Marburg entry inh: qHTS for inhibitors of binding or entry into cells for Marburg Virus; Marburg virus pseudotyped entry inhibition, cell reporter; Potency, µM (series often up to 37.8 µM), hits mostly inhibitors; 1.8% of 300,000 active; AID 540276, 2011; calls by dose curve; tested in HEK293 cells
Vaccinia mCherry: qHTS for Stage-Specific Inhibitors of Vaccinia Orthopoxvirus: mCherry Reporter Primary qHTS; Vaccinia virus mCherry reporter infection, fluorescence; Potency, µM (highest dose often 36.5 µM), actives largely listed as inhibitors; 0.63% of 310,000 active; calls by dose curve; tested in A549 cells; further: nearly all actives have a fitted effect of over 35% in size
HeLa G2M arrest: Cell cycle validation with wells to cells screening paradigm | shares compounds with Marburg entry inh | Potency, µM, usual class: inhibitors | HeLa cell cycle G2/M arrest, Hoechst DNA content imaging | AID 2441, 2010 | 60% of 25 active
WI-38 tox: High Content Assay for Compounds that inhibit the Assembly of the Perinucleolar Compartment: WI-38 Cytotoxicity; shares compounds with Marburg entry inh; WI-38 normal lung fibroblasts, ATPLite luminescence ATP viability, 24 h; Potency, µM (titrated, usually from 46.1 µM), actives largely listed as inhibitors; 120 tested, under 10 active; AID 2729, 2010
PNC assembly inh: High Content Assay for Compounds that inhibit the Assembly of the Perinucleolar Compartment: Confirmation of PNC Inhibition; shares compounds with Marburg entry inh; PC3M PTB-GFP, PNC prevalence imaging, 16 h; Potency, µM (top dose mostly 46.1 µM), usual class: inhibitors; 50% of 120 active
PC3M casp3-7: High Content Assay for Compounds that inhibit the Assembly of the Perinucleolar Compartment: PC3M Caspase 3/7 Activation; shares compounds with Marburg entry inh; PC3M-GFP caspase 3/7 activation, luminescence, 24 h; activity change, positive = activation, % at 46.1 µM; 120 tested, under 10 active; AID 2731, 2010
Each line names hits and unclear results; the compound was inactive in the other large screens (follow-up assays come after a bar, where shown); ! = a repeat was not active. Compounds with a hit are over-represented: about 2.5% of the library has one in this group of screens. Unless noted, the call rests on the fitted dose curve; in most records, active means well fitted curve in the direction sought with a large enough effect; inconclusive means small, poorly fitted or top-dose-only effect, or another doubt; inactive means no such curve, though single readings can be large; an effect the other way counts as inactive or inconclusive.

Cc1ccc(C(O)(C(=O)NNC(=O)CN2CCN(C)CC2)c2ccc(C)cc2)cc1	Marburg entry inh inconclusive | WI-38 tox inactive | PNC assembly inh inactive | PC3M casp3-7 inactive
COc1ccc2c(=O)c3c(=O)n(Cc4ccco4)c(-c4ccc(C)cc4)nc3oc2c1	none (no result: VACV Venus inh, Vaccinia mCherry)
CCC1CN(CCNC(=O)c2cccc3nccnc23)Cc2cc(OC)ccc2O1 (stereo not given)	none (no result: Lassa entry inh, Marburg entry inh)
COc1cc2c(c(OC)c1OC)-c1ccc(OC)c(=O)cc1[C@@H](NC(C)=O)CC2	Lassa entry inh inconclusive, VACV Venus inh inconclusive, Marburg entry inh inconclusive, Vaccinia mCherry inconclusive | HeLa G2M arrest 0.02
Cc1c(NC(=O)CSc2nnc3c4ccccc4n(CCc4ccccc4)c3n2)c(=O)n(-c2ccccc2)n1C	Lassa entry inh 0.63µM, VACV Venus inh inconclusive, Marburg entry inh inconclusive (no result: Vaccinia mCherry) | WI-38 tox inactive | PNC assembly inh 8.9µM | PC3M casp3-7 inactive
CC(=O)Oc1ccccc1[C@@H]1OCCN1C(C)=O	none (no result: Lassa entry inh, VACV Venus inh, Vaccinia mCherry)
CCOC(=O)C1=C(Cc2ccc(C)cc2)C(=O)c2ccccc2C1=O	none (no result: Lassa entry inh, VACV Venus inh, Vaccinia mCherry)
Cc1csc(CN(C)C(=O)c2sc3ncnc(NCC4CCCO4)c3c2C)n1 (stereo not given)	none (no result: Lassa entry inh, Marburg entry inh)
COc1cc(/C=N/NC(=O)CCN2CCCCC2)ccc1O	VACV Venus inh inconclusive, Vaccinia mCherry inconclusive
Cc1cccc(NC2=C/C(=N/S(=O)(=O)c3cccs3)c3ccccc3C2=O)c1	Lassa entry inh 3.2µM, Marburg entry inh inconclusive | WI-38 tox inconclusive | PNC assembly inh 14µM | PC3M casp3-7 inconclusive
COc1ccc2nc3sc(C(=O)NCCCN4CCc5ccccc5C4)cc3cc2c1	Lassa entry inh inconclusive, Marburg entry inh inconclusive, Vaccinia mCherry inconclusive | WI-38 tox inconclusive | PNC assembly inh inactive | PC3M casp3-7 inactive
CCc1ccc(S(=O)(=O)/N=C2/C=C(Sc3ncn[nH]3)C(=O)c3ccccc32)cc1	Lassa entry inh 13µM, VACV Venus inh 10µM, Marburg entry inh inconclusive, Vaccinia mCherry inconclusive | WI-38 tox inconclusive | PNC assembly inh 28µM | PC3M casp3-7 inactive
Cc1c(NC(=O)COC(=O)c2cc(-c3ccc(-c4ccccc4)cc3)nc3ccccc23)c(=O)n(-c2ccccc2)n1C	Lassa entry inh 0.89µM, Marburg entry inh 0.58µM, Vaccinia mCherry inconclusive | WI-38 tox 7.9µM | PNC assembly inh 2µM | PC3M casp3-7 inactive
O=C(NC(CSCc1ccccc1)C(=O)N/N=C/c1ccc(O)cc1O)c1ccc([N+](=O)[O-])cc1 (stereo not given)	Lassa entry inh 9.2µM, Marburg entry inh 4.6µM (no result: VACV Venus inh, Vaccinia mCherry) | WI-38 tox inactive | PNC assembly inh inconclusive | PC3M casp3-7 inactive
CC1=C(C)Cc2c(nnn2-c2nc(C)nc3sc4c(c23)CCCC4)C1	none (no result: Lassa entry inh, VACV Venus inh, Vaccinia mCherry)
CCC(=Nc1ccc(OC)cc1OC)c1c(O)n(C)c(=O)n(C)c1=O	Marburg entry inh inconclusive
Cc1ccc(CNc2nc(C)c(-c3ccn(CCN4CCOCC4)n3)s2)o1	none (no result: Lassa entry inh, Marburg entry inh)
Cc1cc(C)c(-c2noc(C(=O)OC(C)(C)C)c2C(=O)OC(C)(C)C)c(C)c1	none
Nc1cccc(-c2nc3ccc(N)cc3s2)c1	Lassa entry inh inconclusive, Marburg entry inh 11µM, Vaccinia mCherry inconclusive | WI-38 tox 28µM | PNC assembly inh 5µM | PC3M casp3-7 inactive
CN(C)S(=O)(=O)c1ccc(NC(=O)C2CCCN(C(=O)c3ccc(Cl)cc3)C2)cc1 (stereo not given)	none
O=C(Nc1ccc(NC(=O)C2CC2)cn1)c1ccccc1Cl	Lassa entry inh inconclusive, Marburg entry inh inconclusive | WI-38 tox inconclusive | PNC assembly inh 35µM | PC3M casp3-7 inactive
COc1cc(C(=O)NCc2ccc3c(c2)CCN3C(=O)c2ccc(Cl)cc2)cc(OC)c1OC	Vaccinia mCherry inconclusive (no result: Marburg entry inh)
COc1ccc(/C=N/NC(=O)c2nc(-c3ccccc3)cc(-c3ccccc3)n2)cc1	Lassa entry inh inconclusive, Marburg entry inh inconclusive (no result: Vaccinia mCherry)
CCC(=NCc1cc(OC)cc(OC)c1)c1c(O)n(C)c(=O)n(C)c1=O	Lassa entry inh inconclusive, Marburg entry inh 21µM (no result: VACV Venus inh, Vaccinia mCherry) | WI-38 tox inactive | PNC assembly inh inconclusive | PC3M casp3-7 inactive
O=c1[nH]c(=O)n([C@H]2C[C@H](O)[C@@H](CO)O2)cc1Br	none | HeLa G2M arrest inconclusive
O=C(CNCCc1ccccc1)Nc1ccc(C(=O)N2CCCCC2)cc1	none
O=C1C2CCCN2C(c2ccc(F)cc2)N1c1ccc(Cl)cc1 (stereo not given)	none (no result: Lassa entry inh, Marburg entry inh) | WI-38 tox inactive | PNC assembly inh 16µM | PC3M casp3-7 inactive
C=C1C(C)(C)[C@@H]2CC[C@]1(C(=O)Nc1nccs1)C2	none (no result: Lassa entry inh, VACV Venus inh, Vaccinia mCherry)
Cc1c(C(=O)Nc2ccc(F)c(F)c2)oc2ccc(S(=O)(=O)N3CCC4(CC3)OCCO4)cc12	VACV Venus inh inconclusive (no result: Marburg entry inh)
O=C1C(=O)c2ccc(-c3ccccc3)cc2-c2ccccc21	Lassa entry inh inconclusive, Marburg entry inh 5.8µM (no result: VACV Venus inh, Vaccinia mCherry) | WI-38 tox inconclusive | PNC assembly inh 22µM | PC3M casp3-7 inconclusive
O=C(Nc1cccnc1)c1cccs1	Lassa entry inh inconclusive, Marburg entry inh inconclusive (no result: VACV Venus inh, Vaccinia mCherry) | WI-38 tox inactive | PNC assembly inh 8.9µM | PC3M casp3-7 inactive
CC1=CC[C@@H](C)O[C@@]2(C1)C(=O)Nc1cccc(Br)c12	Lassa entry inh inconclusive (no result: VACV Venus inh, Vaccinia mCherry)
COC(=O)Nc1nc2ccc(C(=O)c3cccs3)cc2[nH]1	Lassa entry inh inconclusive, VACV Venus inh inconclusive, Marburg entry inh 0.16µM!, Vaccinia mCherry inconclusive | HeLa G2M arrest 0.071
CCCNC1=C(N(C(C)=O)c2cccc(F)c2)C(=O)c2ccccc2C1=O	Lassa entry inh inconclusive, VACV Venus inh 13µM, Marburg entry inh inconclusive, Vaccinia mCherry 14µM | WI-38 tox inactive | PNC assembly inh inconclusive | PC3M casp3-7 inconclusive
CCCSc1cc(N2CCN(C)CC2)nc(-c2ccc(OC)cc2)n1	Lassa entry inh inconclusive, VACV Venus inh inconclusive, Marburg entry inh inconclusive (no result: Vaccinia mCherry) | WI-38 tox inactive | PNC assembly inh inconclusive | PC3M casp3-7 inactive
O=C1c2ccccc2C(=O)c2ccccc21	none (no result: Lassa entry inh, Marburg entry inh)
CCN(CC)c1ccc(N=Cc2ccccc2[N+](=O)[O-])cc1	Lassa entry inh inconclusive, VACV Venus inh inconclusive, Marburg entry inh inconclusive, Vaccinia mCherry inconclusive | WI-38 tox inactive | PNC assembly inh inactive | PC3M casp3-7 inactive
CN(C)S(=O)(=O)c1ccc2c(c1)/C(=C/c1cc3c([nH]1)CCCC3)C(=O)N2	Lassa entry inh inconclusive, Marburg entry inh inconclusive | HeLa G2M arrest inconclusive
COc1ccc(C(=O)O/N=C(\N)c2ccccn2)cc1	Lassa entry inh inconclusive, Marburg entry inh inconclusive
CCOC(=O)[C@@H](CC(=O)O)N1CCCCC1	none (no result: Lassa entry inh, VACV Venus inh, Vaccinia mCherry)
CC(C)C(=O)NCC1CCC2(CCN(Cc3ccc(-c4ccccc4Cl)o3)CC2)O1 (stereo not given)	none (no result: Lassa entry inh, Marburg entry inh)
CCOC(=O)c1c(NC(=O)c2c(-c3ccccc3)noc2C)sc(C)c1-c1ccccc1	Lassa entry inh inconclusive, Marburg entry inh 0.13µM (no result: Vaccinia mCherry) | WI-38 tox inactive | PNC assembly inh 1.6µM | PC3M casp3-7 inactive
CCC1CN(Cc2cn[nH]c2-c2ccccc2)Cc2cc(OC)ccc2O1 (stereo not given)	none (no result: Lassa entry inh, Marburg entry inh)

Screening results as filed in PubChem.
